Measured values from PubChem BioAssay (Tox21).
A number with no mark means an inactive call. Records with an inconclusive call do not appear. A call without a number means that no potency is given here. The source made the active and inactive calls. Unless noted, the call rests on the fitted dose curve; in most records, active means well fitted curve in the direction sought with a large enough effect in the repeat runs; inconclusive means weak or mixed curves; inactive means no such curve, though single readings can be large; an effect the other way counts as inactive or inconclusive.

Columns and labels:
[1] = qHTS assay for small molecules that induce genotoxicity in human embryonic kidney cells expressing luciferase-tagged ATAD5 (AID 651632); further: nearly all actives have a fitted effect of over 15% in size
Method in brief: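 HEK293T cells carrying luciferase-tagged ATAD5 were given compound or DMSO vehicle and incubated 16 hr at 37C, 5% CO2. Luciferase activity was read after 30 min at room temperature with Amplite; a rise signals genotoxic stress.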

[2] = qHTS assay for small molecule agonists of the p53 signaling pathway - cell viability (AID 651633; calls by dose curve;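 further: p53RE-bla HCT reporter cells with a stable beta-lactamase p53 reporter; series mostly up to about 83 µM; nearly all actives have a fitted effect of over 30% in size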)
Method in brief: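 Viability counter-read: CellTiter-Glo luminescence (30 min, room temperature) in the same p53RE-bla plates. These plates had been exposed to compounds for 16 h at 37 C.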

[3] = qHTS assay for small molecules that induce genotoxicity in human embryonic kidney cells expressing luciferase-tagged ATAD5 - cell viability (AID 651634; calls by dose curve; further: nearly all actives have a fitted effect of over 25% in size; further: potency means the concentration at half of the fitted maximal effect)
Method in brief: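 HEK293T cells carrying luciferase-tagged ATAD5, 2,000 cells/well, exposed to compound for 15.5 hr at 37C. Viability read as live-cell protease activity by CellTiter-Fluor fluorescence after 30 min at 37C.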

[4] = qHTS assay for small molecule disruptors of the mitochondrial membrane potential - cell viability (AID 720634; calls by dose curve;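 further: human HepG2 liver cancer cells; series mostly up to about 83 µM; nearly all actives have a fitted effect of over 20% in size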)
Method in brief: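 HepG2 cells, 2,000 per well, attached overnight, then treated 1 hr at 37 C, 5% CO2. Viability read as ATP by CellTiter-Glo luminescence after 30 min at room temperature. Read in the same wells as the m-MPI membrane-potential dye assay.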

[5] = qHTS assay to test for compound auto fluorescence at 590 nm (red) in HepG2 cells (AID 720674)
Method in brief: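 We screened compounds on adherent HepG2 cells, incubating them for an hour at 37 C in 5% CO2 before reading emission at 590 nm under 540 nm excitation; values reflect equivalence to Rose Bengal sodium fluorescence.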

[6] = qHTS assay to test for compound auto fluorescence at 535 nm (green) in HepG2 cells (AID 720675)
[7] = qHTS assay to test for compound auto fluorescence at 460 nm (blue) in HEK293 cells (AID 720678)
Method in brief: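 Triamterene serves as the blue fluorophore standard. Compound signal at 405/460 nm is read in HEK293 wells (2,000 cells, 10% dialyzed FBS) after overnight treatment at 37C.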

[8] = qHTS assay to test for compound auto fluorescence at 590 nm (red) in HEK293 cells (AID 720679)
Method in brief: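 We plated HEK293 cells in 10% dialyzed FBS medium, let them adhere for 4-5 hr, then added 23 nL compound. Overnight at 37C and 5% CO2 preceded fluorescence measurement at 540/590nm.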

[9] = qHTS assay to test for compound auto fluorescence at 535 nm (green) in HEK293 cells (AID 720680)
[10] = qHTS assay to test for compound auto fluorescence at 460 nm (blue) in HEK293 cell free culture (AID 720681)
Method in brief: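 Blue fluorescence (Ex 405/Em 460 nm, triamterene-equivalent) was read immediately after pin transfer of compound or DMSO into medium (DMEM, 10% FBS) without cells.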

[11] = qHTS assay to test for compound auto fluorescence at 535 nm (green) in HEK293 cell free culture (AID 720682)
Method in brief: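 Read-out: 485/535 nm fluorescence intensity, calibrated against fluorescein. Medium only (DMEM + 10% FBS, no cells); test compound or DMSO vehicle added by pintool before plate reading.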

[12] = qHTS assay to test for compound auto fluorescence at 590 nm (red) in HEK293 cell free culture (AID 720683)
Method in brief: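 Red-channel autofluorescence of compounds in culture medium (DMEM, 10% FBS), no cells, measured at 540/590 nm. Rose Bengal sodium is the reference fluorophore for equivalence.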

[13] = qHTS assay to test for compound auto fluorescence at 590 nm (red) in HepG2 cell free culture (AID 720684)
Method in brief: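 Plate contents were MEM with 10% FBS plus test compound or DMSO, no cells. Fluorescence was recorded with 540 nm excitation and 590 nm emission.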

[14] = qHTS assay to test for compound auto fluorescence at 460 nm (blue) in HepG2 cell free culture (AID 720685)
Method in brief: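 Compound (23 nL) or DMSO pinned into cell-free MEM with 10% FBS; blue fluorescence read at 405/460 nm excitation/emission, expressed as auto-fluorescence equivalency to triamterene.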

[15] = qHTS assay to test for compound auto fluorescence at 535 nm (green) in HepG2 cell free culture (AID 720686)
[16] = qHTS assay to test for compound auto fluorescence at 460 nm (blue) in HepG2 cells (AID 720687)
Method in brief: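 Blue-channel autofluorescence (Ex/Em 405/460 nm, triamterene-equivalent) was measured after 1 hr compound exposure at 37 C, 5% CO2. Cells were HepG2, plated overnight at 37 C in MEM plus 10% FBS.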

[17] = molecular target: Glucocorticoid receptor (Homo sapiens) (UniProt P04150); experiment: qHTS assay to identify small molecule agonists of the glucocorticoid receptor (GR) signaling pathway (AID 720691; active means well fitted activation curve with a large enough effect in the signal ratio in the repeat runs, not every such curve was filed as active; the % refers to the signal ratio)
Sequence of Glucocorticoid receptor (Homo sapiens) (P04150 whole entry, looked up): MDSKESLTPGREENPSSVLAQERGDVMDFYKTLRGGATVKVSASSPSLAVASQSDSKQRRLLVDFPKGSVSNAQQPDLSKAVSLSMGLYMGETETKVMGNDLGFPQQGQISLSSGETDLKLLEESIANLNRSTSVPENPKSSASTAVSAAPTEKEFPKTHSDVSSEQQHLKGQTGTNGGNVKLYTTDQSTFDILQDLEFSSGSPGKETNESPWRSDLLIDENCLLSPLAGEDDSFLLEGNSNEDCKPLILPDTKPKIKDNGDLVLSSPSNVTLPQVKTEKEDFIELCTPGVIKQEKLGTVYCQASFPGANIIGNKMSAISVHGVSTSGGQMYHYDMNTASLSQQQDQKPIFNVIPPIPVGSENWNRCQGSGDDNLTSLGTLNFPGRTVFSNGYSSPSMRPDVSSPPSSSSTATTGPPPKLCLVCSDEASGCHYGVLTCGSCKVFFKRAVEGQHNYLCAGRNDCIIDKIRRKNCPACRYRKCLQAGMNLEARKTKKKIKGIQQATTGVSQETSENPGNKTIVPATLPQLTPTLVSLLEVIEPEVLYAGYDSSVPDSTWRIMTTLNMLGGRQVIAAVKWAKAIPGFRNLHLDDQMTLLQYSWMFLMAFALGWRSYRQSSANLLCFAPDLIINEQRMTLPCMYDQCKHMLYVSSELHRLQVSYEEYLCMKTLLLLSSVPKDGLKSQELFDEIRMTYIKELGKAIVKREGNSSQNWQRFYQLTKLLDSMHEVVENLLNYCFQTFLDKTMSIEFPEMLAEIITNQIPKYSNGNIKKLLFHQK
Method in brief: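 GR-bla HeLa cells carrying a GRE-driven beta-lactamase reporter, exposed to compounds for 18 h at 37 C. Reporter activation read as fluorescence after 2 h with LiveBLAzer B/G FRET substrate at room temperature.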

[18] = molecular target: Glucocorticoid receptor (Homo sapiens) (UniProt P04150); experiment: qHTS assay to identify small molecule antagonists of the glucocorticoid receptor (GR) signaling pathway (AID 720692; active means well fitted inhibition curve with a large enough effect in the signal ratio in the repeat runs, not every such curve was filed as active; the % refers to the signal ratio)
Method in brief: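 GR-bla HeLa cells carrying a GRE-driven beta-lactamase reporter received compound after 4 h plating, then dexamethasone (5 nM final). After 18 h at 37C, the FRET substrate was loaded for 2 h at room temperature and fluorescence read.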

[19] = qHTS assay for small molecule disruptors of the mitochondrial membrane potential (AID 720635)
Method in brief: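 Mitochondrial membrane potential tracked with Mito-MPS dye, red aggregates (ex 540/em 590 nm) against green monomers (ex 490/em 535 nm). Compound treatment 1 hr at 37C, dye 30 min in HepG2.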

Compound	Potency [1]	Potency [2]	Potency [3]	outcome [4]	outcome [5]	outcome [6]	Potency [7]	outcome [8]	outcome [9]	Potency [10]	outcome [11]	outcome [12]	outcome [13]	Potency [14]	outcome [15]	Potency [16]	Potency [17]	Potency [18]	Potency [19]
Cc1cc([N+](=O)[O-])ccc1N	inactive	inactive	47.9 µM (active)	inactive	inactive	inactive	inactive	inactive	inactive	inactive	inactive	inactive	inactive	inactive	inactive	inactive	inactive	inactive	
COc1ccc2nc(S(=O)Cc3ncc(C)c(OC)c3C)[nH]c2c1 (configuration not stated)	inactive	inactive	inactive	inactive	inactive	inactive		inactive	inactive	inactive	inactive	inactive	inactive	inactive	inactive	inactive			inactive
CCCOC(=O)c1c(Cl)c(Cl)c(Cl)c(Cl)c1C(=O)OCCC	inactive	inactive	inactive	inactive	inactive	inactive		inactive		inactive	inactive	inactive	inactive	inactive	inactive		inactive	inactive	
CC(C)C1CCC(C(=O)N[C@H](Cc2ccccc2)C(=O)O)CC1 (some centres not stated)	inactive	inactive	inactive	inactive	inactive		inactive	inactive	inactive	inactive	inactive	inactive	inactive	inactive	inactive	inactive			
CC(=O)OCC1=C(C(=O)O)N2C(=O)[C@@H](NC(=O)CSc3ccncc3)[C@H]2SC1	inactive	inactive	inactive	inactive	inactive			inactive	inactive	inactive	inactive	inactive	inactive	inactive			inactive		inactive
COc1cc(OC)c2ccc(=O)oc2c1	inactive	inactive	inactive	inactive	inactive	inactive		inactive	inactive		inactive	inactive	inactive		inactive				
CC(C)(C)C(O)/C=C/c1ccc2c(c1)OCO2 (configuration not stated)	inactive	inactive	inactive	inactive	inactive	inactive	inactive	inactive	inactive	inactive	inactive	inactive	inactive	inactive	inactive	inactive			
O=C(O)CNC(=O)c1ccccc1I	inactive	inactive	inactive	inactive	inactive	inactive	inactive	inactive	inactive	inactive	inactive	inactive	inactive			inactive	inactive	inactive	
